Where “and” joins values, the source holds several entries; their conditions need not be identical. Identical values can stand only once. About 5,100 (32%) of roughly 16,000 compounds were called active. Roughly 25% stayed inconclusive and do not appear here. This is one part of the list. A number with no mark means an inactive call. Calls come from the whole dose curve; as a rule, active = well fitted curve in the direction sought with a large enough effect; inconclusive = small, poorly fitted or top-dose-only effect, or effect the other way; inactive = no such curve, though single readings can be large or run the other way. Square brackets hold non-standard residues; d marks the D form. Peptide text beside a SMILES is read from it. * marks the point of attachment. ξ: configuration not given here. Cbz = O=C(OCc1ccccc1)*; PhAc = O=C(Cc1ccccc1)*; OBn = c1ccc(CO*)cc1; ξA = CC(N)C(=O)O
What follows are compounds tested against Cytochrome P450 3A4 (Homo sapiens) (UniProt P08684) (assay: Cytochrome panel assay with activity outcomes). Settings: recombinant CYP, pro-luciferin dealkylation, luminescence, p450-cyp3a4; series mostly up to 57.1 µM; activity, negative = inhibition: at the top concentration.
% is set by controls: 0 for no effect and ±100 for the full control effect.

Chain of Cytochrome P450 3A4 (Homo sapiens) (P08684 whole entry, looked up): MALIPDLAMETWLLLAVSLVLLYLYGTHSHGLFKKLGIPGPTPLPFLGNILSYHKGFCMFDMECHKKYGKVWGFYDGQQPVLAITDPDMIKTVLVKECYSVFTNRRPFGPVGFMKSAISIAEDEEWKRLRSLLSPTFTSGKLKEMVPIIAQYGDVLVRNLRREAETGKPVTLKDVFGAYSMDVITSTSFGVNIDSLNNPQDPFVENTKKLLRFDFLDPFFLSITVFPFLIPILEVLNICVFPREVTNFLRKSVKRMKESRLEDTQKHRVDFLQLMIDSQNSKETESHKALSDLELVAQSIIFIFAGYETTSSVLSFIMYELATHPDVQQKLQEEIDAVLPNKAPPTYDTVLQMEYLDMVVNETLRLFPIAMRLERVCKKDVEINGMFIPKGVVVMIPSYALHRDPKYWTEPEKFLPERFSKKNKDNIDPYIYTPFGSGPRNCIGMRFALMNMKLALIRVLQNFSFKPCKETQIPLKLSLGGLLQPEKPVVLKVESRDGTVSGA

SMILES | activity, negative = inhibition | AC50
O=C(CNC(=O)Cc1ccccc1)NCC(=O)OCc1ccccc1 (PhAc-Gly-Gly-OBn) | -26.1% | –
O=C(NCCN1CCOCC1)c1ccc2ccccc2c1 | -4.73% | –
COc1ccc2c(c1)c(CC(=O)OCC(=O)O)c(C)n2C(=O)c1ccc(Cl)cc1 | -11.9% [at 25.6 µM] | –
CC(C(=O)Nc1cccnc1)N1C(=O)C2C3C=CC(C3)C2C1=O (stereo unspecified) | – | 12.6 µM (active)
CCc1c(C)c(C#N)c2nc3ccccc3n2c1Nc1c(C)n(C)n(-c2ccccc2)c1=O | – | 7.94 µM (active)
COC(=O)CNC(=O)C(C)NC(=O)CNC(=O)OCc1ccccc1 (stereo not drawn) (Cbz-Gly-[ξA]-Gly-OMe) | -0.615% [at 2.29 µM] | –
CCCN(/C=N/c1sc2c(c1C#N)CCCCC2)CCC | – | 7.94 µM (active)
CCOC(=O)c1cc2c(ccn2C)n1CC(=O)N1CCCC(C)C1 (stereo unspecified) | – | 14.1 µM (active)
CC(=O)c1sc(NC(=O)C(C)C)nc1C | -11.3% | –
CNCCCCCCCCSc1nc(C(C)C)ccc1C(=O)c1cccs1 | – | 2.51 µM (active)
O=C(O)[C@@H]1[C@@H](C(=O)O)[C@]23C[C@@]2(C(=O)O)[C@]2(C(=O)O)CCC3=C3CCCC312 | 7.71% [at 11.4 µM] | –
O=c1c(-c2cc(F)cc(F)c2)nc2cnc(N3CCNCC3)nc2n1C1CC1 | – | 25.1 µM (active)
C[Si](C)(c1ccc(C(=O)O)cc1)c1ccc(C(=O)O)cc1 | -6.28% [at 11.4 µM] | –
COC(=O)N1CCC[C@@]2(CCN(c3ccccn3)C2)C1 | -29.4% | –
O=C1NC(c2ccccc2)=NC1(NS(=O)(=O)c1ccccc1)C(F)(F)F (stereo unspecified) | -3.82% | –
COC(=O)c1c(-c2ccccc2)csc1NC(=O)CSc1ncnc2sc(C)c(C)c12 | – | 8.91 µM (active)
O=C(Nc1cccc(NC(=O)c2ccc(-c3cccc(Br)c3)o2)c1)c1ccco1 | – | 5.01 µM (active)
Cn1c(CNC(=O)Nc2ccccc2)nnc1SCc1ccccc1 | – | 14.1 µM (active)
COC(=O)c1cc(/C=C/c2ccccc2)on1 | -3.05% [at 2.29 µM] | –
COc1nc(Cl)nc(Cl)c1Cl (tested in a mixture with another compound) | 3.03% [at 11.4 µM] | –
COC(=O)[C@H](CCSC)NC(=O)C/C=C\[C@@H](C)[C@@H](CO)OC | -14.3% [at 11.4 µM] | –
CC(=O)NCCNc1cc(-c2ccccc2C)ncn1 | -18% | –
O=[N+]([O-])c1ccc(N2CCCC2)cc1N1CCCC1 | -24.1% | –

SMILES | activity, negative = inhibition | AC50
COCC(=O)N1CCC2(CC1)CCN(c1ccccn1)CC2 | 3.62% | –
N#CC(=C(/N)Sc1ccccc1N)/C(C#N)=C(/N)Sc1ccccc1N | – | 316 nM (active) and 3.16 µM (active)
Nc1nc(N)c2[nH]cnc2n1 (tested in a mixture with another compound) | -3.42% [at 11.4 µM] | –
Cc1nn(-c2ccccc2)c2c1C(=O)N(Cc1ccccc1)C(=O)C(C)(C)C2 | 1.57% [at 2.29 µM] | –
O=C(Cc1ccccc1[N+](=O)[O-])NCCSCc1c(F)cccc1Cl | – | 14.1 µM (active)
COc1ccc(C2CC(C(F)(F)F)n3nc(C(=O)N(C)Cc4cn(C)nc4C)c(Cl)c3N2)cc1 (stereo unspecified) | – | 2.51 µM (active)
COc1ccc([C@@H](Nc2ncccn2)c2cc3c(cc2O)OCO3)cc1 | – | 2.51 µM (active)
Clc1cccc(Nc2ncnc3ccc(Br)cc23)c1 | – | 14.1 µM (active)
CCOC(=O)CCN1C(=O)[C@H]2[C@H]3[C@H](O)[C@H](O)C/C(=N/OC[C@@H](O)COCc4ccco4)[C@@H]3CC[C@@H]2C1=O | -16.7% [at 11.4 µM] | –
COc1ccc(CCNC(=O)C2CCCN(Cc3nc(-c4cccc(Cl)c4)oc3C)C2)cc1OC (stereo unspecified) | – | 2 µM (active)
O=C(c1ccco1)N1CCN(C(=O)c2nn3cccnc3c2Cl)CC1 | 21.1% | –
CC(C)NC(=O)N1CCCC2(CCN(C(=O)c3cc(C(F)(F)F)cc(C(F)(F)F)c3)CC2)C1 | – | 25.1 µM (active)
CCOC(=O)C1CCCN(C(=O)CSCc2ccccc2)C1 (stereo unspecified) | – | 25.1 µM (active)
O=C(NC1CCCCC1)C(c1cccs1)N(C(=O)C(F)(F)F)c1ccccc1 (stereo unspecified) | – | 7.08 µM (active)
COc1cccc(-c2cncnc2Nc2ccc(F)cc2)c1 | – | 0.794 µM (active)
CC(C)(C)c1ccc(S(=O)(=O)/C=C\C#N)cc1 | – | 25.1 µM (active)
O=C1Nc2ccc([N+](=O)[O-])cc2C1(O)N1CCCCCC1 (stereo unspecified) | – | 3.55 µM (active)
Cn1c(N)c(N=Nc2ccc(S(N)(=O)=O)cc2)c(=O)n(C)c1=O | -14.9% [at 11.4 µM] | –
Nc1nc(Cl)nc2c1ncn2[C@@H]1O[C@@H](COP(=O)(O)OP(=O)(O)OP(=O)(O)O)[C@@H](O)[C@H]1O | 5.19% | –
c1ccc2c(NC3CC3)nc(-c3ccoc3)nc2c1 | – | 3.98 µM (active)
COc1ccc([C@@H](C)c2cc3c(cc2O)OCO3)cc1 | – | 2.51 µM (active)
C[C@H](N)C(=O)O | -5.91% | –
CC(C)OC(=O)C(CC(=O)O)N1CCOCC1 (stereo unspecified) | 0.0868% | –

From PubChem BioAssay AID1851 (National Center for Advancing Translational Sciences (NCATS), 2009)
